This is part of a sample that, as a whole, favours compounds with a hit. Of some 79,000 tested, about 15% had one in any assay. Calls of active or inactive are those of the source. Cut-off read from the data, not from the text of the source: active = growth inhibition above about 70%; inactive = the rest.
How the values were obtained:
[1] = NCI Yeast Anticancer Drug Screen. Data for the rad52 strain (AID 147);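 note: 0% = growth of vehicle-treated control cultures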; conditions: S. cerevisiae rad52 mutant growth inhibition, active compounds read high
Outline: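 Vehicle-treated cultures served as the reference for growth inhibition of compound-exposed yeast bearing a DNA repair mutation.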

[2] = NCI Yeast Anticancer Drug Screen. Data for the wt1 strain (AID 149);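 note: 0% = growth of vehicle-treated wt1 cultures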; conditions: S. cerevisiae wt1 strain (SPY 50644) growth inhibition, active compounds read high
Outline: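 wt1 strain grown with compound or vehicle; inhibition taken from the growth difference.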

[3] = NCI Yeast Anticancer Drug Screen. Data for the mgt1 strain (AID 153); conditions: S. cerevisiae mgt1 mutant growth inhibition, active compounds read high
Outline: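 mgt1 strain exposed; growth vs vehicle control recorded as inhibition.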

[4] = NCI Yeast Anticancer Drug Screen. Data for the rad50 strain (AID 155);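 note: 0% = growth of vehicle-only cultures of the same strain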; conditions: S. cerevisiae rad50 strain growth inhibition, active compounds read high
Outline: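 DNA repair mutant yeast, compound exposure, growth read-out; inhibition is taken relative to vehicle.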

[5] = NCI Yeast Anticancer Drug Screen. Data for the mec2-1 strain (AID 157); conditions: S. cerevisiae mec2-1 strain, active compounds read high
Outline: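 Vehicle-treated cultures served as reference for growth inhibition of compound-exposed mec2-1 yeast.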

[6] = NCI Yeast Anticancer Drug Screen. Data for the rad14 strain (AID 159);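 note: 0% = growth of vehicle-treated control cultures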; conditions: S. cerevisiae rad14 strain growth inhibition, active compounds read high
Outline: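 DNA repair-defective yeast, compound-exposed; % growth inhibition derived by comparison with vehicle-treated controls.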

[7] = NCI Yeast Anticancer Drug Screen. Data for the sgs1 mgt1 strain (AID 161);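 note: 0% = growth of cultures given vehicle only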; conditions: S. cerevisiae sgs1 mgt1 strain, active compounds read high
Outline: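 Mutant yeast exposed to compound; growth scored against vehicle-only wells.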

[8] = NCI Yeast Anticancer Drug Screen. Data for the CLN2oe strain (AID 163);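 note: 0% = growth of vehicle-only control cultures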; conditions: S. cerevisiae CLN2oe strain, active compounds read high
Outline: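 Inhibition relative to vehicle-treated yeast is reported. Cells: strain with genetic alteration in cell-cycle control, grown with compound.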

[9] = NCI Yeast Anticancer Drug Screen. Data for the cln2 rad14 strain (AID 165);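 note: 0% = growth equal to vehicle treated cultures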; conditions: S. cerevisiae cln2 rad14 strain, active compounds read high
Outline: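 Each compound was tested on cln2 rad14 yeast. Inhibition of growth was calculated against vehicle-exposed controls.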

[10] = NCI Yeast Anticancer Drug Screen. Data for the bub3 strain (AID 167); conditions: S. cerevisiae bub3 mutant strain, active compounds read high
Outline: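 In this screen, a yeast mutant lacking normal mitotic checkpoint function is challenged with compound. Relative growth versus vehicle gives the inhibition value.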

[11] = NCI Yeast Anticancer Drug Screen. Data for the wt2 strain (AID 169);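 note: 0% = growth of vehicle-treated yeast cultures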; conditions: S. cerevisiae wt2 strain growth inhibition, active compounds read high
Outline: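 Inhibition of yeast growth was determined after compound treatment, normalised to controls receiving only vehicle.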

[12] = NCI Yeast Anticancer Drug Screen. Data for the mlh1 strain (AID 171);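 note: 0% = growth of vehicle-treated control cultures of the same strain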; conditions: S. cerevisiae mlh1 strain growth inhibition, active compounds read high
Outline: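 Vehicle-normalised growth inhibition of a repair- or checkpoint-altered yeast strain following compound treatment.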

[13] = NCI Yeast Anticancer Drug Screen. Data for the sgs1 strain (AID 173);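 note: 0% = growth of vehicle-only control cultures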; conditions: S. cerevisiae sgs1 mutant, active compounds read high
Outline: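 Screen format: yeast with repair or checkpoint alterations, compound exposure, growth read relative to vehicle.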

[14] = NCI Yeast Anticancer Drug Screen. Data for the mlh1 rad18 strain (AID 175); conditions: S. cerevisiae mlh1 rad18 strain growth inhibition, active compounds read high
Outline: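 Vehicle-treated cultures served as the reference for growth inhibition in a yeast strain carrying DNA damage repair alterations exposed to each compound.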

[15] = NCI Yeast Anticancer Drug Screen. Data for the rad18 strain (AID 177); conditions: S. cerevisiae rad18 mutant growth inhibition, active compounds read high
Outline: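 Test articles were incubated with altered yeast defective in DNA damage repair. Results are given as inhibition of growth versus vehicle.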

[16] = NCI Yeast Anticancer Drug Screen. Data for the rad50EPP+ strain (AID 151);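 note: 0% = growth of vehicle-treated control cultures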; conditions: S. cerevisiae rad50 mutant strain, active compounds read high
Outline: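 In this screen, rad50EPP+ yeast were exposed to compounds. Growth inhibition was scored against vehicle-treated controls.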

[17] = at 5.0 µM (retest, dose inferred, filed as 0.5)
[18] = at 50.0 µM (retest, dose inferred, filed as 5.0)

Measured: growth inhibition

NC(=S)NC(=S)Nc1ccccc1
inactive: [1]; at 1.2 µM -7% | [1]; at 3.7 µM -4% | [1]; at 11.0 µM -3% | [1]; at 33.0 µM 1% | [1]; at 100.0 µM 23% | [2]; at 1.2 µM -6% | [2]; at 3.7 µM -5% | [2]; at 11.0 µM -6% | [2]; at 33.0 µM 0% | [2]; at 100.0 µM 16% | [3]; at 1.2 µM -6% | [3]; at 3.7 µM -3% | [3]; at 11.0 µM 2% | [3]; at 33.0 µM 16% | [4]; at 1.2 µM 0% | [4]; at 3.7 µM -47% | [4]; [17] -1% | [4]; at 11.0 µM 18% | [4]; at 33.0 µM 5% | [4]; [18] 2% | [4]; at 50.0 µM 23.5% | [5]; at 1.2 µM -4% | [5]; at 3.7 µM -2% | [5]; [17] -2% | [5]; at 11.0 µM 2% | [5]; at 33.0 µM 8% | [5]; [18] 10% | [5]; at 50.0 µM 38.5% | [5]; at 100.0 µM 62% | [6]; at 1.2 µM -6% | [6]; at 3.7 µM -3% | [6]; at 11.0 µM 0% | [6]; at 33.0 µM 8% | [7]; [17] -3% | [7]; [18] 49% | [8]; at 1.2 µM -19% | [8]; at 3.7 µM -22% | [8]; at 11.0 µM -16% | [8]; at 33.0 µM -18% | [8]; at 100.0 µM -13% | [9]; [17] -25% | [9]; [18] 8% | [9]; at 50.0 µM 68.7% | [10]; at 1.2 µM -11% | [10]; at 3.7 µM -13% | [10]; [17] -13% | [10]; at 11.0 µM -14% | [10]; at 33.0 µM -8% | [10]; [18] 18% | [10]; at 50.0 µM 34.6% | [10]; at 100.0 µM 34% | [11]; at 1.2 µM -5% | [11]; at 3.7 µM 6% | [11]; at 11.0 µM -1% | [11]; at 33.0 µM 1% | [11]; at 100.0 µM 42% | [12]; at 1.2 µM -3% | [12]; at 3.7 µM 0% | [12]; at 11.0 µM 4% | [12]; at 33.0 µM 17% | [13]; at 1.2 µM 2% | [13]; at 3.7 µM 9% | [13]; at 11.0 µM 24% | [13]; at 33.0 µM 44% | [14]; [17] -1% | [14]; [18] 31% | [15]; at 1.2 µM -3% | [15]; at 3.7 µM -1% | [15]; at 11.0 µM 3% | [15]; at 33.0 µM 21%
active: [3]; at 100.0 µM 80% | [4]; at 100.0 µM 79% | [6]; at 100.0 µM 93% | [7]; at 50.0 µM 82.5% | [12]; at 100.0 µM 85% | [13]; at 100.0 µM 95% | [14]; at 50.0 µM 77% | [15]; at 100.0 µM 95%

CC(=O)Nc1ccc2c(c1)-c1ccccc1C2=O
inactive: [1]; at 1.2 µM -1% | [1]; at 3.7 µM 1% | [1]; at 11.0 µM 10% | [16]; at 1.2 µM -2% | [16]; at 3.7 µM -4% | [16]; at 11.0 µM 2% | [16]; at 33.0 µM 25% | [3]; at 1.2 µM -5% | [3]; at 3.7 µM -4% | [3]; at 11.0 µM -5% | [3]; at 33.0 µM 1% | [4]; at 1.2 µM -2% | [4]; at 3.7 µM 19% | [4]; [17] 2% | [4]; at 11.0 µM 20% | [4]; at 33.0 µM 68% | [4]; [18] 54% | [4]; at 50.0 µM 67.8% | [5]; at 1.2 µM -1% | [5]; at 3.7 µM 2% | [5]; [17] 7% | [5]; at 11.0 µM 4% | [5]; at 33.0 µM 15% | [5]; [18] 15% | [5]; at 50.0 µM 6.9% | [6]; at 1.2 µM -4% | [6]; at 3.7 µM -6% | [6]; at 11.0 µM -3% | [6]; at 33.0 µM 10% | [7]; [17] -3% | [7]; [18] 6% | [7]; at 50.0 µM 2.4% | [8]; at 1.2 µM -6% | [8]; at 3.7 µM -8% | [8]; at 11.0 µM -8% | [8]; at 33.0 µM -9% | [8]; at 100.0 µM 13% | [9]; [17] -3% | [9]; [18] 11% | [9]; at 50.0 µM -39.4% | [10]; at 1.2 µM 0% | [10]; at 3.7 µM -3% | [10]; [17] -3% | [10]; at 11.0 µM -1% | [10]; at 33.0 µM 7% | [10]; [18] -4% | [10]; at 50.0 µM -20.4% | [10]; at 100.0 µM 66% | [11]; at 1.2 µM -4% | [11]; at 3.7 µM 4% | [11]; at 11.0 µM -6% | [11]; at 33.0 µM 1% | [11]; at 100.0 µM 62% | [12]; at 1.2 µM -2% | [12]; at 3.7 µM -2% | [12]; at 11.0 µM 1% | [12]; at 33.0 µM 13% | [13]; at 1.2 µM -5% | [13]; at 3.7 µM -8% | [13]; at 11.0 µM -9% | [13]; at 33.0 µM 8% | [14]; [17] 1% | [14]; [18] 20% | [14]; at 50.0 µM -1.15% | [15]; at 1.2 µM -3% | [15]; at 3.7 µM -5% | [15]; at 11.0 µM -3% | [15]; at 33.0 µM 14%
active: [1]; at 33.0 µM 70% | [1]; at 100.0 µM 95% | [16]; at 100.0 µM 78% | [3]; at 100.0 µM 76% | [4]; at 100.0 µM 95% | [5]; at 100.0 µM 70% | [6]; at 100.0 µM 82% | [12]; at 100.0 µM 82% | [13]; at 100.0 µM 81% | [15]; at 100.0 µM 89%

Cc1cccc(C(C)(C)C)c1NC(=O)C(C#N)C1=C(Cl)C(=O)c2ccccc2C1=O (stereo unspecified)
inactive: [1]; at 1.2 µM 6% | [1]; at 3.7 µM 36% | [1]; at 11.0 µM 52% | [16]; at 1.2 µM 14% | [16]; at 3.7 µM 67% | [3]; at 1.2 µM 19% | [3]; at 3.7 µM 32% | [3]; at 11.0 µM 49% | [4]; at 1.2 µM 4% | [4]; at 3.7 µM 24% | [4]; [17] -1% | [5]; at 1.2 µM 14% | [5]; at 3.7 µM 46% | [5]; [17] -4% | [6]; at 1.2 µM 4% | [6]; at 3.7 µM 16% | [7]; [17] 46% | [8]; at 1.2 µM 4% | [8]; at 3.7 µM 30% | [8]; at 11.0 µM 58% | [9]; [17] 19% | [10]; at 1.2 µM 14% | [10]; at 3.7 µM 11% | [10]; [17] 39% | [11]; at 1.2 µM -21% | [11]; at 3.7 µM 6%
active: [1]; at 33.0 µM 97% | [1]; at 100.0 µM 98% | [16]; at 11.0 µM 99% | [16]; at 33.0 µM 99% | [16]; at 100.0 µM 98% | [3]; at 33.0 µM 98% | [3]; at 100.0 µM 97% | [4]; at 11.0 µM 70% | [4]; at 33.0 µM 98% | [4]; [18] 97% | [4]; at 50.0 µM 91% | [4]; at 100.0 µM 96% | [5]; at 11.0 µM 95% | [5]; at 33.0 µM 95% | [5]; [18] 98% | [5]; at 50.0 µM 90.5% | [5]; at 100.0 µM 97% | [6]; at 11.0 µM 76% | [6]; at 33.0 µM 98% | [6]; at 100.0 µM 97% | [7]; [18] 98% | [7]; at 50.0 µM 89.5% | [8]; at 33.0 µM 98% | [8]; at 100.0 µM 98% | [9]; [18] 97% | [9]; at 50.0 µM 88.7% | [10]; at 11.0 µM 76% | [10]; at 33.0 µM 98% | [10]; [18] 98% | [10]; at 50.0 µM 92.3% | [10]; at 100.0 µM 96% | [11]; at 11.0 µM 74% | [11]; at 33.0 µM 97% | [11]; at 100.0 µM 94%
